Measurements reported in PubChem BioAssay AID504339 (National Center for Advancing Translational Sciences (NCATS), 2011).
About 17,000 (4.4%) of roughly 390,000 compounds were called active. Roughly 8% stayed inconclusive and do not appear here. Calls come from the whole dose curve; as a rule, active = well fitted inhibition curve with a large enough effect; inconclusive = small, poorly fitted or top-dose-only effect; inactive = no such curve, though single readings can be large or run the other way. This excerpt belongs to a sample that is enriched for actives.

Each molecule was assayed against Lysine-specific demethylase 4A (Homo sapiens) (UniProt O75164) (assay: qHTS Assay for Inhibitors of JMJD2A-Tudor Domain). Conditions: AlphaScreen JMJD2A-Tudor / H3K4me3 peptide binding; series mostly up to 114 µM; activity change, negative = inhibition: at the top concentration.
Lysine-specific demethylase 4A (Homo sapiens), sequence (O75164 whole entry, looked up, the tested form may be a part): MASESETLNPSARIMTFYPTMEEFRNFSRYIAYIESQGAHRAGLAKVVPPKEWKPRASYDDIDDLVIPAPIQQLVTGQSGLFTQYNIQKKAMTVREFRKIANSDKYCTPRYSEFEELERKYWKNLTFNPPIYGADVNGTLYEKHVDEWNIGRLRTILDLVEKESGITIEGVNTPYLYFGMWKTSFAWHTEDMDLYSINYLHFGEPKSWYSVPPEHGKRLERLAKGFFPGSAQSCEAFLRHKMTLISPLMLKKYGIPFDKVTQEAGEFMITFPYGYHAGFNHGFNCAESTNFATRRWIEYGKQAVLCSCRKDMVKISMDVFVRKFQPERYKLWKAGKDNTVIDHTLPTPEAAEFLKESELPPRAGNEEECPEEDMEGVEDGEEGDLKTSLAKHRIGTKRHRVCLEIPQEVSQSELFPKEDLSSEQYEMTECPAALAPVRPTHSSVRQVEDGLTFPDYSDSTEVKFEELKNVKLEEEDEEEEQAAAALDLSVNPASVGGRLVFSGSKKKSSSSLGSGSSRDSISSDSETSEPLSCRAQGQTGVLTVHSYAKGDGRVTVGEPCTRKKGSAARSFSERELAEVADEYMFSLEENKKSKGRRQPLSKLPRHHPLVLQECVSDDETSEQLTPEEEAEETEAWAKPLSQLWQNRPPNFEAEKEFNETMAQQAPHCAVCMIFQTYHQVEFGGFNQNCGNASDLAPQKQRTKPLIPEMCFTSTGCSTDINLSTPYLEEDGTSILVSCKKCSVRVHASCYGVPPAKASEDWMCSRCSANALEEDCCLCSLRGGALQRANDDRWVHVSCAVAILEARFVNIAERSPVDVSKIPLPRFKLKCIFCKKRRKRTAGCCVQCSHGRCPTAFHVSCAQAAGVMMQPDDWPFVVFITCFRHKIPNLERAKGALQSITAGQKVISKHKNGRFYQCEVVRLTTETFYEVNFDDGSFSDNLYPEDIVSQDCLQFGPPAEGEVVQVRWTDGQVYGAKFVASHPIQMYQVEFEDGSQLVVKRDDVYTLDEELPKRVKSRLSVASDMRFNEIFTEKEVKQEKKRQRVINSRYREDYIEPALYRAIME
% is set by controls: 0 for no effect and ±100 for the full control effect; potency is the fitted concentration of half-maximal effect.
Note: nearly all actives have a fitted effect of over 50% in size.

Row | SMILES | activity change, negative = inhibition | Potency
1 | CC(C)Sc1nc(N)nc2c1ncn2C1OC(CO)C(O)C1O (centres undefined) | -8.97% (inactive) | 
2 | O=C1COc2c1ccc(O)c2O |  | 5.62 µM (active)
3 | Nc1ccc2[nH]c(=S)sc2c1 |  | 3.55 µM (active)
4 | CCCCc1nc2ccccc2c(NC(=O)CN2CCN(C)CC2)c1CCC |  | 0.708 µM (active)
5 | CCOC(=O)c1ccc(NC(=O)CCS(=O)(=O)c2ccc3c(c2)oc(=O)n3C)cc1 | -10% (inactive) | 
6 | CN(C)c1ccc(C(CC(=O)O)C(=O)O)cc1 (centres undefined) | -19.5% (inactive) | 
7 | O=C(N/N=C/c1cccc(OC(=O)c2ccc([N+](=O)[O-])cc2)c1)c1cccnc1 | -9.12% (inactive) | 
8 | COc1ccccc1Cc1nc2ccccc2nc1SCC(=O)N1CCCc2ccccc21 | -10.7% (inactive) | 
9 | CCOC(=O)c1oc2ccc(S(=O)(=O)n3nc(-c4ccccc4OC)cc3N)cc2c1C | -22.2% (inactive) | 
10 | O=C(O)c1ccc2c(c1)N(Cc1ccc(F)cc1)C(=O)c1ccccc1S2=O (centres undefined) | -20.8% (inactive) | 
11 | O=C(NCc1ccc(Cl)cc1)c1ccc2c(c1)nnn2C1CCCC1 | -7.14% (inactive) | 
12 | O=c1n(Cc2cccc(C(F)(F)F)c2)c2ccccc2c2nc(-c3ccccc3)nn12 | -7.28% (inactive) | 
13 | Cc1cc(Nc2ccc(N3CCOCC3)cc2)c2cccc(C)c2n1 | -25.5% (inactive) | 
14 | Cc1ccc(C(=O)Nc2ccccc2F)cc1S(=O)(=O)N1CCOCC1 | 2.94% (inactive) | 
15 | CC1CCCN(CCOCCOc2ccccc2-c2ccccc2)C1 (centres undefined) |  | 20 µM (active)
16 | CN(C)Cc1cn(-c2ccccc2)nc1-c1ccccc1 | -7.09% (inactive) | 
17 | Clc1ccccc1CSc1nnc(-c2ccco2)c(-c2ccco2)n1 |  | 22.4 µM (active)
18 | O=S(=O)(c1ccc2nc(NCc3ccccc3Cl)ccc2c1)N1CCCCC1 | -26% (inactive) | 
19 | CCC(=O)Nc1c(C(=O)N2CCN(c3ccc(F)cc3)CC2)oc2ccccc12 | -26.9% (inactive) | 
20 | CCN(CCCNC(=O)Cn1ncc2c3ccccc3n(C)c2c1=O)Cc1ccccc1 | -12.1% (inactive) | 
21 | Cc1ccc(-n2nc(C)c3c(C)cc(=O)n(CC(=O)Nc4ccc(C(C)C)cc4)c32)cc1 | -1.33% (inactive) | 
22 | O=C(NCc1ccc2c(c1)CCN2C(=O)c1ccccc1)Nc1cc(F)ccc1F | -25.3% (inactive) | 

Row | SMILES | activity change, negative = inhibition | Potency
23 | CCC(=O)Nc1nnc(S(=O)(=O)N2CCCc3ccccc32)s1 | -17.7% (inactive) | 
24 | CCCn1c2ccccc2c2cnn(CC(=O)NCCCOC(C)C)c(=O)c21 | -8.91% (inactive) | 
25 | Cc1ccc(CNC(=O)CSc2c(C)cnc3c2c(=O)n(C)c(=O)n3C)cc1 | -0.325% (inactive) | 
26 | CCn1c(SCC(=O)Nc2nc(C)cs2)nnc1C(C)NC(=O)c1ccccc1 (centres undefined) |  | 79.4 µM (active)
27 | COc1ccc(Nc2ncc(F)c(N3CCOCC3)n2)cc1 | -20.2% (inactive) | 
28 | Cc1ccc2c(c1)c1c(c(=O)n(-c3ccccc3)c(=O)n1CC(=O)c1ccc(Cl)cc1)n2C | -6.21% (inactive) | 
29 | CCOc1ccc(N2CC(C)Cn3c2nc2c3c(=O)n(Cc3c(F)cccc3Cl)c(=O)n2C)cc1 (centres undefined) | 5.3% (inactive) | 
30 | COc1ccc(OC)c(-n2nnc3c(sc4nc(C)c(Br)c(C)c43)c2=O)c1 | -12.3% (inactive) | 
31 | CC1CCN(CCC(=O)Nc2ccccc2)CC1 | -6.38% (inactive) | 
32 | Cc1ccc2cccc(NC(=O)c3ccc(OC(C)C)cc3)c2n1 | -1.99% (inactive) | 
33 | CC(Sc1nnnn1C1CCCCC1)C(=O)O (centres undefined) |  | 11.2 µM (active)
34 | CSc1ccc(S(=O)(=O)NCc2ccc(Cl)cc2)cc1 | 14.7% (inactive) | 
35 | CCOC(=O)c1[nH]c(C)c(CCC(=O)NCc2ccccc2C)c1C | -30.2% (inactive) | 
36 | Cc1ccccc1C(=O)N1CCN(c2ccc(NC(=O)c3cccs3)cc2)CC1 | -29.7% (inactive) | 
37 | CC1=C(C(=O)Nc2ccccc2Cl)C(c2cccs2)n2ncnc2N1 (centres undefined) | -9.58% (inactive) | 
38 | COc1ccc(OCC(=O)OCCN(C)C)cc1 | 1.03% (inactive) | 
39 | Cc1ccc(-c2onc(C)c2C)cc1S(=O)(=O)Nc1ccccn1 | -2.92% (inactive) | 
40 | COc1ccc2c(c1)c(=O)c(C(=O)c1ccccc1)cn2CC(=O)Nc1ccc2c(c1)OCCO2 | -21.2% (inactive) | 
41 | COC(=O)C1=C(c2ccccc2)c2ccccc2S(=O)(=O)N1CC(=O)Nc1ccccc1C(F)(F)F | -24.2% (inactive) | 
42 | Cc1ccccc1CSc1nnc(-c2ccccn2)n1N |  | 31.6 µM (active)
43 | COc1ccc(C(=O)NC(C)CCc2ccccc2)c(OC)c1 (centres undefined) | 7.51% (inactive) | 
44 | CCC(c1nnnn1C1CCCC1)N1CCN(C(=O)c2ccco2)CC1 (centres undefined) | -20.8% (inactive) | 

Row | SMILES | activity change, negative = inhibition | Potency
45 | CCOc1ccccc1NC(=O)Cn1c(=O)n(Cc2ccco2)c(=O)c2sc3ccccc3c21 | -20.5% (inactive) | 
46 | COc1ccc(NC(=O)C2CCCN(S(=O)(=O)c3c(C)[nH]c(=O)[nH]c3=O)C2)c(OC)c1 (centres undefined) | 5.82% (inactive) | 
47 | Cc1cc(C)c(OCC(=O)N(Cc2cccs2)C2CCS(=O)(=O)C2)c(C)c1 (centres undefined) | -18.9% (inactive) | 
48 | O=C(NCCCc1ccccc1)c1ccc2c(c1)sc1nc(-c3ccc(F)cc3)cn12 | -15.5% (inactive) | 
49 | CCC1=Nc2cc(C(=O)NCC(C)c3ccccc3)ccc2Sc2ccc(C)cc21 (centres undefined) | -12.7% (inactive) | 
50 | CC1CCCN(c2nc3c(S(=O)(=O)c4ccc(C(C)C)cc4)nnn3c3ccsc23)C1 (centres undefined) | 6.96% (inactive) | 
51 | Cc1ccccc1Nc1nc(N)nc(CN2CCN(c3ccccn3)CC2)n1 |  | 56.2 µM (active)
52 | CCCCN(C)c1nnc(NC(=O)Nc2ccc(Br)c(C)c2)s1 | -17.9% (inactive) | 
53 | CC1CCN(c2ccc(C(=O)Nc3nnc(C4CC4)s3)cc2[N+](=O)[O-])CC1 | -29.4% (inactive) | 
54 | O=[N+]([O-])c1ccc(Oc2ccc(F)cc2Br)c2ccncc12 |  | 44.7 µM (active)
55 | O=C(/C=C/Sc1ncn[nH]1)c1ccc(Cl)cc1 |  | 31.6 µM (active)
56 | O=C(c1ccc(C(F)(F)F)cc1)N1CCC(c2nc(-c3ccc(S(=O)(=O)N4CCCC4)cc3)no2)CC1 | -23.6% (inactive) | 
57 | O=c1[nH]c(CSc2ncc(-c3ccc(F)cc3)n2Cc2ccco2)nc2ccccc12 |  | 35.5 µM (active)
58 | COc1ccccc1CNC(=O)c1ccccc1NC(=O)c1nsc2ccccc12 | -7.14% (inactive) | 
59 | CC(=O)Oc1ccc(OC(C)=O)c2c1C1C=CC2CC1 |  | 22.4 µM (active)
60 | Cc1cccc(C2CC(=O)Oc3c2c(=O)n(C)c2ccccc32)c1 (centres undefined) | -23.5% (inactive) | 
61 | COC(=O)c1ccc(Oc2nc(Nc3ccc(F)cc3)nc(N3CCCC3)n2)cc1 | -6.45% (inactive) | 
62 | O=C(CN1CCN(C/C=C/c2ccccc2)CC1)Nc1ccc(F)cc1F | -23.1% (inactive) | 
63 | COc1ccc(C(=O)Nc2nonc2-c2ccc(OC)c(OC)c2)cc1Cl | -15.1% (inactive) | 
64 | CCOC(=O)c1ccc2[nH]c(C)c(CN3CCN(C)CC3)c(=O)c2c1 | -18.3% (inactive) | 
